# High-throughput results: PubChem BioAssay, several laboratories
# Compounds with a hit are over-represented: about 2.3% of the library has one in this group of screens.
# SENP7 block: inhibitors of human SENP7 protease | recombinant SENP7, Z-RLRGG-aminoluciferin luminescence, 40 min | inhibition, % at 5 µM | hit rate 1.5% among 330,000 | AID 434973;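 active = inhibition above about 50% at the single test dose, limit read from the data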
# SENP6 inh: inhibitors of human SENP6 protease | Q9GZR1 | Recombinant SENP6 catalytic domain, aminoluciferin luminescence | inhibition, % at 10 µM | hit rate 1.8% among 330,000 | AID 2599;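 active = inhibition above about 50% at the single tested dose, limit read from the data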
# LGR2 inh: inhibitors of bursicon-induced Drosophila LGR2 receptor cAMP signaling. AID 720647. HEK293 LGR2, CRE-luciferase, bursicon-stimulated, 4 h. hit rate 0.35% among 380,000. inhibition, % at 9.99 µM;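 active = drop in luminescence signal, shown as inhibition above about 50% in the replicate tests, limit read from the data, passing the limit was not always enough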;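 also: agonist challenge used bursicon conditioned medium at about half maximal strength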
# SENP8 block-1: inhibitors of human SENP8 protease | Q96LD8 | recombinant SENP8, Nedd8 substrate fluorescence | inhibition, % at 20 µM | hit rate 0.64% among 360,000 | AID 602440; in the data active = inhibition mostly above about 40%, no sharp cut-off; inactive = mostly below about 27%
# Target sequence (Q96LD8 whole entry, looked up): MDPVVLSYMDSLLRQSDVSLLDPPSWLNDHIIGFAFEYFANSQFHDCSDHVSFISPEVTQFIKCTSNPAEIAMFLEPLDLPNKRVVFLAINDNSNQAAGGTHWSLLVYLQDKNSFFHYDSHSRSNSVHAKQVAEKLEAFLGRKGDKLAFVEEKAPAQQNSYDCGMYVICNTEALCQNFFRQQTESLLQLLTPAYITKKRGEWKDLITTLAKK
# SENP8 block-2: blocks the human protease SENP8; purified SENP8, Z-RLRGG-aminoluciferin cleavage, luminescence; inhibition, % at 10 µM; hit rate 1.2% among 330,000; Q96LD8; in the data active = inhibition above about 50%
# HSP90 inh: blocks HSP90-mediated luciferase refolding in reticulocyte lysate | Rabbit reticulocyte lysate, luciferase refolding luminescence, 3 h | hit rate 0.91% among 290,000 | AID 1789 | inhibition, % at 5.6 µM;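 active = inhibition above the screen-wide mean plus 3 SD, computed separately per campaign, cut at about 16% in these data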;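 also: inhibitors lower the luminescence because luciferase stays unfolded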
# SENP8 confirm: confirmation of human SENP8 protease inhibitors; shares compounds with SENP7 block; Recombinant SENP8, Z-RLRGG-aminoluciferin luminescence, 60 min; inhibition, % at 12.5 µM; hit rate 40% among 6,200;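 active = mean inhibition across replicates above about 50%, limit read from the data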
# SENP6 confirm: human SENP6 inhibition, confirmed | shares compounds with SENP7 block | recombinant SENP6, Z-RLRGG-aminoluciferin luminescence | inhibition, % at 12.5 µM | hit rate 58% among 6,200
# SENP7 confirm: confirmation of human SENP7 protease inhibitors; AID 488917; recombinant SENP7, Z-RLRGG-aminoluciferin luminescence, 40 min; inhibition, % at 12.5 µM; hit rate 69% among 6,200; shares compounds with SENP7 block
# Casp3 select: selectivity test for SENP inhibitors: human caspase-3 inhibition; AID 488918; purified caspase-3, Z-DEVD-aminoluciferin luminescence, 60 min; shares compounds with SENP7 block; inhibition, % at 12.5 µM; hit rate 60% among 6,200;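 active = mean inhibition above about 50%, limit read from the data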
# Target sequence (P42574 28-227 limits assumed): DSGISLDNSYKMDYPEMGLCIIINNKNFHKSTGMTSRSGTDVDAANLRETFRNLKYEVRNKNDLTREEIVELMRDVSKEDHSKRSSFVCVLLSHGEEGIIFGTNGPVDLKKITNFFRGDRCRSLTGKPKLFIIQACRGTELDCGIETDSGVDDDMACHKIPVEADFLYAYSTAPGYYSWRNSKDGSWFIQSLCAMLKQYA
# SENP luc ctr: luminescence interference (SENP counter-screen); shares compounds with SENP7 block; Pre-incubated SENP8/Z-RLRGG-aminoluciferin, luciferase luminescence interference; inhibition, % at 12.5 µM; hit rate 39% among 6,200;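 active = mean inhibition above about 50% when retested at one dose, limit read from the data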
# A number is an active result; - = inactive; . = not tested or not shown.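 The calls were made as follows, unless noted: active = mean inhibition above about 50% in the one-dose retest (limit read from the data); inactive = the rest.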
SMILES,SENP7 block,SENP6 inh,LGR2 inh,SENP8 block-1,SENP8 block-2,HSP90 inh,SENP8 confirm,SENP6 confirm,SENP7 confirm,Casp3 select,SENP luc ctr
CCn1c(Cc2ccccc2)nnc1SC(C)C(=O)NC1CC1 (stereo not drawn),-,-,-,-,91,.,-,-,-,-,-
CCC(=O)Nc1ccc2c(c1)C(=O)N(C)[C@H]1CC[C@H](CC(=O)Nc3cccc(OC)c3)O[C@@H]1CO2,.,.,-,.,.,.,.,.,.,.,.
CCCNS(=O)(=O)c1ccc(NC(=O)c2ccccn2)cc1,57.1,69.3,.,-,-,-,-,-,78.8,75.8,58.3
Cc1ccc(C(=O)c2cc3ccccc3o2)cc1C,76,82,-,-,69,-,-,72,53,-,-
N/C(=N\OC(=O)c1cc(Cl)ccc1Cl)c1ccncc1,-,-,-,-,-,-,.,.,.,.,.
C[C@H](CO)N1C[C@H](C)[C@@H](CN(C)S(=O)(=O)c2ccc(Cl)cc2)Oc2ccc(NS(C)(=O)=O)cc2C1=O,.,.,-,.,.,.,.,.,.,.,.
CCNC(=O)[C@H]1[C@H](CO)[C@H]2Cn3c(ccc(-c4ccccc4)c3=O)[C@H]2N1Cc1cc(F)ccc1F,.,.,-,.,.,.,.,.,.,.,.
N/C(=N\OC(=O)c1ccc(Cl)cc1Cl)c1ccncc1,62.4,76.8,.,-,59.0,-,62.3,63.5,84.2,73.3,63.5
Cc1c(/C=C/C(=O)c2cccs2)cnn1C,-,-,.,-,-,-,.,.,.,.,.
COc1ccc2c(=O)c(-c3nc(C)cs3)coc2c1,96,93,.,-,91,-,-,53,84,76,57
Cc1nc2ccccc2n1/N=C/c1ccc([N+](=O)[O-])s1,-,73,-,-,-,-,-,-,-,-,-
Cc1[nH]c(-c2ccc3c(c2)OCO3)nc1C(=O)O,-,-,-,-,-,-,.,.,.,.,.
Fc1ccccc1CSc1nnc(-c2ccccc2)o1,-,54,.,-,-,-,-,-,63,-,-
O=C(CC1CC1)N1CC2(C1)[C@H](c1ccccc1)[C@@H](CO)N2CC1CCOCC1,.,.,-,.,.,.,.,.,.,.,.
Cc1ccc(CSc2nnc(SCC(=O)N/N=C/c3c(C)nn(-c4ccccc4)c3C)s2)cc1,55,75,.,-,-,-,-,-,-,-,-
Cc1cccc(Nc2nc3c(s2)CCCC3)c1,.,.,-,-,.,-,.,.,.,.,.
C[C@H]1CN([C@@H](C)CO)C(=O)CCCn2nncc2CO[C@H]1CN(C)C(=O)Nc1cccc(F)c1,.,.,-,.,.,.,.,.,.,.,.
Nc1nc2ccc(-c3nc4ccccc4o3)cc2s1,-,-,-,-,-,-,.,.,.,.,.
Cc1ccnc(NC(=O)c2ccc3c(c2)OCO3)c1,92,69,-,-,80,-,-,87,98,96,87
Cc1nnc(NC(=O)c2ccc3c(c2)OCO3)s1,-,-,-,-,-,-,.,.,.,.,.
Clc1ccc(OCc2nc(-c3ccncc3)no2)c(Cl)c1,-,55,.,-,-,-,-,-,65,-,-
Fc1ccccc1-c1cc2ncccc2cn1,-,-,-,-,-,.,.,.,.,.,.
CO[C@@H]1CN(C)C(=O)c2cc(NS(C)(=O)=O)ccc2OC[C@H](C)N(C(=O)CN(C)C)C[C@@H]1C,.,.,-,.,.,.,.,.,.,.,.
C[C@@H]1CN([C@H](C)CO)C(=O)c2cccc(NS(=O)(=O)c3cn(C)cn3)c2O[C@H]1CN(C)Cc1ccc(Oc2ccccc2)cc1,.,.,-,.,.,.,.,.,.,.,.
CC(=O)c1c(CC(=O)O)[nH]n(-c2nc3ccccc3s2)c1=O,88,84,.,-,87,-,86,83,97,95,83
O=C(CN1CCOCC1)N1CC[C@@H]2[C@H](CO)Nc3ccc(-c4ccccc4)cc3[C@@H]21,.,.,-,.,.,.,.,.,.,.,.
